Screen size: about 340,000 compounds; about 3,300 (0.97%) were called active. Inconclusive results (about 9%) are left out. Calls follow the shape of the dose curve; as a rule, active = well fitted inhibition curve with a large enough effect; inconclusive = small, poorly fitted or top-dose-only effect, or effect the other way; inactive = flat fitted curve, though single readings scatter. This is one part of the list.
Test: qHTS Assay for Modulators of miRNAs and/or Inhibitors of miR-21; also: nearly all actives have a fitted effect of over 55% in size
Conditions: HeLa miR-21-FLuc reporter, luciferase luminescence, 48 h; actives lower the signal
Procedure, shortened: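 Compounds were titrated across several concentrations (up to approximately 40 uM) and incubated 48 hours with HeLa miR-21-FLuc reporter cells (miR-21 target sequence downstream of FLuc, endogenous miR-21). Readout was firefly luciferase luminescence after lytic detection reagent.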
Potency is read from the fitted curve at half-maximal effect.

Potency, active:
O=c1c(-c2ccc(O)cc2)coc2cc(OC3OC(CO)C(O)C(O)C3O)cc(O)c12 (centres undefined) 2.61 µM
CCN1CCN(c2cc3c(nn2)Oc2ccccc2N3C)CC1 7.36 µM
CCC(=O)Nc1ccc(N2CCC(C)CC2)cc1 18.5 µM
CC1CCN(c2ccc(NC(=O)c3ccc(Br)o3)cc2)CC1 0.656 µM
Cc1c(Cl)cccc1Nc1nc(N)nc(CSc2ncccn2)n1 16.5 µM
Nc1nc(CSc2ccccc2)nc(N2CCCCC2)n1 6.56 µM
Cc1ccccc1Nc1nc(N)nc(CSc2ccc(F)cc2)n1 1.31 µM
Cc1ccccc1Nc1nc(N)nc(CSc2ccccc2)n1 0.656 µM
CN1C(=O)/C(=C\c2cc(Br)cs2)c2ccccc21 16.5 µM
Cc1nn(-c2ccccc2)c(N)c1N=Nc1ccc2ccccc2c1 4.65 µM
Cc1nn(-c2ccccc2)c(N)c1N=Nc1cccnc1 11.7 µM
Cc1cccc(N=Nc2c(C)nn(-c3ccccc3)c2N)c1C 7.36 µM
Cc1snc2sc(C(=O)c3ccc(F)cc3)c(N)c12 5.21 µM
Cc1cccc(C)c1OCC(=O)Nc1cccc(C(=O)O)c1 1.85 µM
CC(=O)c1cccc(NC(=O)COC(=O)c2ccccc2C)c1 5.85 µM
CC(=O)Nc1ccc(-c2csc(-c3cccnc3)n2)cc1 1.17 µM
CC(C)C(=O)Nc1ccc(C(=O)c2ccccc2)cc1 7.36 µM
O=C(Nc1ccccc1Cl)c1csc(-c2cccnc2)n1 13.1 µM
CC(C)C(=O)Nc1ccc(-c2csc(-c3ccccc3)n2)cc1 2.33 µM
CC(C)C(=O)Nc1ccc(-c2nnc(-c3ccccc3)o2)cc1 0.261 µM
COC(=O)c1ccsc1NC(=O)CCc1ccccc1 7.36 µM
c1cncc(-c2nc(-c3ccc4c(c3)OCO4)cs2)c1 1.65 µM
COc1ccc(-c2csc(-c3cccnc3)n2)cc1C 3.69 µM
COc1ccc2cc(-c3csc(-c4cccnc4)n3)ccc2c1 3.29 µM
CC(=O)c1ccc(N=Nc2ccc(N(C)C)cc2)cc1 0.293 µM
CN(C)c1ccc(N=Nc2ccc(S(N)(=O)=O)cc2)cc1 1.17 µM
O=C(c1cc(-c2ccc(Br)cc2)on1)N1CCCCCC1 0.927 µM
O=C(c1cc(-c2ccc(Br)cc2)on1)N1CCOCC1 0.585 µM
c1ccc(-c2noc(-c3ccc4c(c3)OCO4)n2)cc1 0.293 µM
COc1cccc(-c2noc(-c3ccc4c(c3)OCO4)n2)c1 0.261 µM
COc1cc(/C=N/NC(=S)NC2CC3CCC2C3)ccc1O (centres undefined) 7.36 µM
CC1=NN(C(N)=S)C(=O)C1N=Nc1ccc(C)cc1C (centres undefined) 3.69 µM
CCOC(=O)c1cccnc1SCc1cc(=O)n2ccccc2n1 13.1 µM
COc1ccc(OCc2cc(C(=O)N3CCSCC3)no2)c(Cl)c1 4.65 µM
COc1cc(NC(=O)c2c(OC)cccc2OC)ccc1NC(=O)c1cc2ccccc2o1 5.21 µM
O=C(O)c1ccc(N/N=C/c2ccc(-c3cccc(Cl)c3)o2)cc1 0.927 µM
N/C(=N\O)c1ccc(N2CCN(c3ncccc3C(F)(F)F)CC2)nc1 4.65 µM
Cc1ccc2sc(-c3ccc(NC(=O)CCN4C(=O)c5ccccc5C4=O)cc3)nc2c1 0.104 µM
CCOc1ccc2nc(SCC(=O)N(C)C)[nH]c2c1 7.36 µM
Clc1ccc(CSc2nnc3ccccn23)c(Cl)c1 16.5 µM
Cc1ccc(SCc2cc(=O)n3ccsc3n2)c(C)c1 9.27 µM
CC(=O)NCCC(=O)Nc1nc2ccc(Oc3ccccc3)cc2s1 1.65 µM
O/N=C/c1ccc(OCc2ccccc2F)c(Cl)c1 0.464 µM
Clc1cccc(Cl)c1CSc1nnc2ccccn12 16.5 µM
Fc1ccc(/C=N/Nc2ccccn2)cc1 8.26 µM
Oc1ccc(-c2csc(Nc3ncccn3)n2)cc1O 5.85 µM
COc1ccccc1NC(=O)c1cc2ccc3cccnc3c2[nH]1 2.33 µM
CCN(CC)C(=O)CCCOc1ccc(Cl)cc1Cl 14.7 µM
N=c1oc2cc(O)ccc2cc1C(=O)Nc1nc2ccccc2s1 1.04 µM
CCSc1nnc(NC(=O)c2ccccc2)s1 1.31 µM
CCOC(=O)c1cnc(SCc2ccc(C)cc2)nc1N 7.94 µM
Cc1cccc(NC(=S)NNC(=O)c2ccccc2Br)c1 2.07 µM
CC(C)C(=O)Nc1nc2c(s1)CC(C(C)(C)C)CC2 (centres undefined) 2.07 µM
CCNc1nc(N)nc(Oc2ccc(C(=O)OC)cc2)n1 8.26 µM
CC(C)Oc1cccc(C(=O)NC2=NCCS2)c1 3.69 µM
CCOC(=O)c1cn2nc(Oc3ccccc3)ccc2n1 5.85 µM
Cc1ccc(OCC(=O)Nc2ccc(F)cc2)c([N+](=O)[O-])n1 7.36 µM
c1ccc(-c2onc3cc4c(cc23)OCCO4)cc1 2.07 µM
NC(=O)c1ccsc1NC(=O)c1coc2ccccc2c1=O 1.17 µM
O=C1/C(=C/c2cccs2)CCC/C1=C\c1cccs1 1.65 µM
CCCC(=O)Nc1ccc2c(c1)Cc1ccccc1-2 1.85 µM
CC(=O)NCCC1CCCCN1C(=O)c1cc(COc2cc(C)ccc2C)on1 (centres undefined) 7.36 µM
N#Cc1ccccc1OCC(=O)Nc1ccc2c(c1)OCCCO2 2.61 µM
O=C(CCCOc1ccc(Cl)cc1Cl)Nc1ccccn1 11.7 µM
Cc1cccc(NC(=S)NNC(=O)c2csc(C)c2)c1 2.93 µM
CCc1ccc(C(=O)Nc2cc(C)ccc2F)s1 6.56 µM
COc1cccc2oc3ccc(C#CC4(N)CCCCC4)cc3c(=O)c12 7.36 µM
c1ccc(Nc2nc(-c3cccs3)cs2)nc1 0.293 µM
Cc1ccc2nc(/C=C/c3cccc(F)c3)ccc2c1 0.521 µM
